Most compounds without a hit are left out; they make up all but 1.2% or so of the library.
SKN-1 block = suppressors of acrylamide-induced Pgst-4::GFP reporter in worms, primary screen, SKN-1 inhibitor project, whole organism, uHTS, GFP/RFP fluorescence ratio, strain VP596; C. elegans VP596 Pgst-4::GFP/RFP ratio, 24 h; inhibition, % at 21.8 µM; 360,000 compounds, 0.49% hits; AID 624304, 2012;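 active means interference check ratio from 0.5 to 1.5 plus GFP to RFP signal ratio inhibition reaching or exceeding a fixed threshold, cut at about 30% in these data, passing the limit was not always enough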
Platelet DG rel = inhibitors of platelet dense granule secretion, primary screen, cell-based, MLPCN, human platelets. inhibition, %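 (compounds screened at 7.5 µM in platelet-rich plasma)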. 300,000 compounds, 0.22% hits. human platelet-rich plasma, SFLLRN dense granule ATP release, luminescence;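 active means mean replicate score, as percent of positive control, at or above 50; inconclusive means mean below 50 but at least one replicate at or above 50; inactive means mean and every replicate below 50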
Yeast superoxide = reduction of superoxide in aged yeast, primary screen, HTS; S. cerevisiae aged cells, superoxide DHE fluorescence; active compounds read low; superoxide response (% of plate mean), % at 10 µM; 330,000 compounds, 0.18% hits;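 active means superoxide response under a set limit, about three screen SD below normal, cut at about 65% in these data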;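 further: yeast aged for seven days with compound at 30 °C before DHE staining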
VLA-4 inh = inhibition in human VLA-4 binding assay, primary screen, VLA-4 allosteric modulator project, MLPCN library, flow cytometry, VLA-4 expressing cells; Integrin alpha-4 (Homo sapiens), P13612; ligand binding flow cytometry; inhibition, % (about 7 µM as worked out from the volumes in the protocol); 330,000 compounds, 0.2% hits; in the data active means inhibition above about 50%
ABCB6 inh 2 = ABCB6 transporter inhibitors, primary screen, K562-ABCB6 cells, flow cytometry, MLPCN library | ATP-binding cassette sub-family B member 6 (Homo sapiens), Q9NP58 | K562-ABCB6 porphyrin accumulation, 1 h; active compounds read low | fluorescence ratio to DMSO, % at 10 µM | 360,000 compounds, 0.19% hits | AID 602162, 2011;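 active means fluorescence ratio to DMSO below 75%, the collection mean minus 3 SD; inconclusive means too few cells collected in the well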;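 further: signal is porphyrin accumulated inside mitochondria; lower ratio means ABCB6 inhibition with less porphyrin fluorescence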
Target sequence (Q9NP58 whole entry, looked up): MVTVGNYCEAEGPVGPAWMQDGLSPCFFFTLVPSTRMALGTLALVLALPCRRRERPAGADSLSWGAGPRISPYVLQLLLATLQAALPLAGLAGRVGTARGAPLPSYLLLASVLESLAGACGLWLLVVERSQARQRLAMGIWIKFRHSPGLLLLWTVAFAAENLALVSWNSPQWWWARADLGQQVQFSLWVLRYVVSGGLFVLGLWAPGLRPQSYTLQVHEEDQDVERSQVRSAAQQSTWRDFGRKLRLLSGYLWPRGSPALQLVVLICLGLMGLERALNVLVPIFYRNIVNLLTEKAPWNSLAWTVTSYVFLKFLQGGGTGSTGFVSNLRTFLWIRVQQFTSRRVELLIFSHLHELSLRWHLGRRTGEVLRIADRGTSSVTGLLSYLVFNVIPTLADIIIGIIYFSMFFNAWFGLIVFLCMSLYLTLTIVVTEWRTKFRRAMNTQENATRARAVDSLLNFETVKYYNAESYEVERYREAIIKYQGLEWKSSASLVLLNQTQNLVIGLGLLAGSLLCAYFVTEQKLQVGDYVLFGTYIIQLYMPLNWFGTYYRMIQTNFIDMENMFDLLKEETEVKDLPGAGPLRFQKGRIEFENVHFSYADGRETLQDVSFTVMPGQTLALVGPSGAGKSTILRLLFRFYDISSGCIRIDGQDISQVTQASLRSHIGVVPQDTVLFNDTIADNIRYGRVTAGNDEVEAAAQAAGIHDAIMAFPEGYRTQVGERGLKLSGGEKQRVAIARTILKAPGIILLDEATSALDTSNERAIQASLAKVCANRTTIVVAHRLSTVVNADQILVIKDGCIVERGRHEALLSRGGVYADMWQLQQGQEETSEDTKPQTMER
Numbers stand for hits; n = inactive; u = inconclusive; x = no result given.

SMILES	SKN-1 block	Platelet DG rel	Yeast superoxide	VLA-4 inh	ABCB6 inh 2
CCOC(=O)CSc1ccc2nnc(-c3ccccc3)n2n1	n	n	n	n	n
O=C(NCc1ccc2c(c1)OCO2)c1cccc(N2CCCC2=O)c1	43	n	n	n	n
CC(=O)c1ccc(Nc2nc(C(N)COCc3ccccc3)cs2)cc1 (stereo unspecified)	n	x	x	x	n
CN1CCN(c2ccc3sc(-n4ccc5ccccc54)nc3c2)CC1	n	x	x	x	n
FC(F)(F)c1cnc2c(-c3ccc(Cl)cc3Cl)noc2c1	32	n	n	n	n
COC(=O)[C@@]12C[C@@H](CC(=O)NCc3cccc(C(F)(F)F)c3)C(=O)N(CCc3ccc(OC)c(OC)c3)C1=CCC(C)(C)C2	n	x	x	x	x
C[C@H]1[C@@H](Cc2cc(Cl)cc(Cl)c2)N(c2ccccc2)c2ccccc2CN1Cc1ccccc1	n	x	x	x	x
CCN(CC(=O)Nc1ccccc1C(F)(F)F)C(=O)c1ccc(NC(=O)c2cccs2)cc1	47	x	x	x	n
Clc1cc(NCc2cccs2)ccc1N1CCOCC1	39	n	n	n	n
CCOc1ccc2c(=O)c(Oc3ccccc3OCC)coc2c1	36	x	n	n	n
Fc1cccc(F)c1/C=C/c1ccc2ccccc2n1	51	n	n	n	n
COCCNC(=O)/C(C#N)=C/c1ccc(SC)cc1	n	n	n	n	n
CC1=NN(c2ccccc2)C(=O)/C1=C/C=C/C=C/N(C)C	66	n	n	n	n
COc1ccc(C(C(=O)NCc2ccccc2)n2c(=O)c(-c3ccco3)nc3ccccc32)cc1 (stereo unspecified)	n	x	x	x	x
Cc1ccc2[nH]c(=O)c3cc(C(=O)N(C)c4ccc(C)c(C)c4)sc3c2c1	n	74	n	n	n
O=C(Nc1ccc(N2CCCCC2)cc1)c1ccc2ccccc2n1	69	n	n	n	n
Cn1cnc(S(=O)(=O)N2CCCCC2c2cc(C(=O)Nc3cccc4c3CCCC4)no2)c1 (stereo unspecified)	n	x	x	x	n
CCN(CC)S(=O)(=O)c1ccc2c(c1)nc(SC(C)C(N)=O)n2-c1ccc(OC)cc1 (stereo unspecified)	29	n	n	n	n
O=c1[nH]c2c(s1)C=Nc1ccccc1N2	n	77	n	n	n
Clc1cccc(CNc2ccn3nc(-c4cccc(Cl)c4)cc3n2)c1	n	x	x	x	n
Cc1nn(C(=O)CCC(=O)NCc2cccc(F)c2)c2ccccc12	34	n	n	n	n
N#C/C(=N\Nc1ccc(Cl)cc1)C(N)=S	39	n	n	n	n
CC(C)(C)NC(=O)CON=C1c2ccccc2-c2ccccc21	n	n	n	n	n
O=C(Nc1nccs1)c1ccc2ccccc2n1	57	n	n	n	n
O=C1CCC(c2ccccc2)=NN1	n	n	n	n	n
SMILES	SKN-1 block	Platelet DG rel	Yeast superoxide	VLA-4 inh	ABCB6 inh 2
CC(C)NC(=O)C1(C)CSCC(=O)N1Cc1ccco1 (stereo unspecified)	n	x	x	x	x
COc1ccc(-c2cc(-c3ccc(C)cc3)n[nH]2)c(O)c1	39	n	n	n	n
COC(=O)c1ccc(OCC(O)CNC2CCCC2)cc1 (stereo unspecified)	n	n	n	n	n
C=C1[C@@H](O)[C@@H]2O[C@]3(CC[C@H](/C=C/[C@@H](C)[C@@H]4CC(C)=CC5(O[C@H](C[C@@](C)(O)C(=O)OC)CC[C@H]5O)O4)O3)CC[C@H]2O[C@@H]1[C@@H](O)C[C@H](C)[C@H]1OC2(CCCCO2)CC[C@H]1C (stereo partly specified)	x	x	n	n	x
O=C(Oc1ccc(Cl)cc1)c1ccc(COC(=O)c2cnccn2)cc1	n	63	n	n	n
CCOC(=O)/C(=C\c1ccc(C)cc1)NC(=O)c1ccccc1	n	n	n	n	70
CC(=O)Nc1ccc(N2C(=O)CC(N3CCSCC3)C2=O)cc1 (stereo unspecified)	n	n	n	n	n
CC1(Cc2ccc(F)c(Cl)c2)C(=O)Nc2c(Cl)cccc21 (stereo unspecified)	n	x	x	x	n
CN(C)S(=O)(=O)c1ccc(N2CCCC2)c(C(=O)NCc2cccc(C(F)(F)F)c2)c1	47	n	n	n	n
O=C1CC(c2ccco2)CC2=C1C=Nc1ccccc1N2 (stereo unspecified)	n	n	n	n	n
CCOC(=O)Cn1c(=NC(=O)CSC(C)=O)sc2ccccc21	n	87	n	n	n
CCOc1ccc2nc(NC(=O)CSc3nc4c(c(=O)n(C)c(=O)n4C)n3C(C)C)sc2c1	n	n	n	n	n
COc1ccc(/C=N/Nc2nc(Nc3ccccc3)nc(N3CCCCC3)n2)cc1OC	37	n	n	n	n
CN(C)CCNC(=O)c1cccc(-c2cnc3c(NC=O)cc(/C=C/c4ccccc4)cn23)c1	n	x	x	x	n
CCOC(=O)[C@]12CCCC=C1N(CCc1ccc(OC)c(OC)c1)C(=O)[C@H](CC(=O)NCc1ccc(C)o1)C2	n	x	x	x	x
CCC1CSC(Nc2ccc(C(=O)/C=C/c3cccc(C)c3)cc2)=N1 (stereo unspecified)	54	n	n	n	n
CCc1c(-c2cccc(OC)c2)ncn1Cc1cccc(-c2ccccc2)c1	n	x	x	x	x
Nc1nc(SCc2ccccc2)n[nH]1	n	n	n	n	n
Cc1cc(C)n(-c2nc3ccccc3n3cnnc23)n1	38	n	n	n	n
CCOC(=O)C1(Cc2ccc(Cl)cc2)CCN(Cc2nccn2CC)CC1	n	n	n	n	n
CCOC(=O)c1ccc2c(c1)nc(SCC(=O)c1cc3ccccc3o1)n2CC	52	n	n	n	n
O=C(NCc1ccco1)c1sc2cc(F)ccc2c1Cl	37	n	n	n	n
O=C(NCc1ccc2c(c1)OCO2)c1cccc(C(=O)NCc2ccc3c(c2)OCO3)c1	n	n	n	n	n
Cc1nc(N2CCC(C)CC2)c2oc3ccccc3c2n1	n	60	n	n	n
COc1ccc(Cl)cc1NC(=O)c1cc(S(=O)(=O)N2CCCC2)cn1C	n	63	n	n	n
OC(CNC1CCCC1)COc1ccc(-c2ccccc2)cc1 (stereo unspecified)	43	n	n	n	n
Cc1ccc(S(=O)(=O)N2CCN(C(=O)C3CCN(c4ncnc5sc(C)c(C)c45)CC3)CC2)c(C)c1	n	x	x	x	64
COc1ccc(N2CCN(S(=O)(=O)c3c(C)nc4sccn4c3=O)CC2)cc1	n	95	n	n	n
COC(=O)C1=C(C)NC(C)=C(C(=O)OC)C1c1ccc(OC(=O)c2ccco2)cc1	35	n	n	n	n

Screens as filed in PubChem BioAssay.
